Results on 27 compounds are retold here after PubChem BioAssay (NCI).

Each structure is given as a SMILES string. About 83,000 compounds went through this panel and 20% of them were active in at least one assay; those are over-represented in the sample as a whole.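 Cell lines were cultured in 96-well plates, exposed to a single compound concentration, and assessed for percent growth 48 hours later.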 Unmarked numbers belong to inactive results. The source made the active and inactive calls. Rule for the calls: active = growth percent below 10; inactive = the rest.

Common to all, as to test: NCI-60 one-dose screen, 48 h (100 = growth as untreated, 0 = no growth, -100 = all killed)
Conditions in all cases: 10 µM unless noted

For assay [1], the system named is NCI-H23 lung.
Assay [2] relates to NCI-H226 lung.
Assay [3] concerns NCI-H322M lung.
Assay [4] has as its system HOP-62 NSCLC.
Assay [5] deals with NCI-H460 lung.
For assay [6], the system named is HOP-92 NSCLC.
In assay [7] the test system is NCI-H522 lung.
For assay [8], the system named is A549/ATCC NSCLC.
For assay [9], the system named is 786-0 renal.
The test system of assay [10] is COLO 205 colon.

Take `CNC(C)=O`: the growth is 95.3% in assay [1]; 95.1% in assay [2]; 92% in [3]; 94.4% in [4]; 106% in assay [5]; 103% in [6]. Besides, the growth in [7] was 89%; in [8] it was 92.1%; in assay [9], 106%; in assay [10], 98.8%.

Take `O=C(Nc1cc(C(F)(F)F)cc(C(F)(F)F)c1)Nc1ccc(OCc2nnc(-c3ccc(Cl)cc3)o2)c(F)c1`: the growth is -5.96% (active) in assay [1]; 6.03% (active) in assay [2]; 19.3% in assay [3]; 10.3% in [4]; 6.63% (active) in assay [5]; -11.9% (active) in assay [6]. Moreover, the growth was -22.8% (active) in [7], 10.5% in assay [8], 15.1% in assay [9] and -84.7% (active) in assay [10].

`O=C(O)c1ccc(-n2c(=O)c3ccccc3c3ccccc3c2=O)cc1`: the growth in [1] was 102%; in assay [2], 99.8%; in [3] it was 108%; in [4] it was 102%; in assay [5] it was 115%; in [6] it was 110%. Further, the growth in [7] is 94.9%; in [8], 106%; in assay [9] it was 109%; in [10] it was 105%.

In the case of `Oc1ccc(Cl)cc1-c1cc(-c2ccc(Cl)cc2)n[nH]1`, the growth in [1] is 49.8%; in [2] it was 64.4%; in assay [3], 55.5%; in assay [4] it was 55.9%; in assay [5] it was 40.4%; in [6] it was 42.9%. In addition, the growth in [7] was 47.5%; in [8], 49.3%; in [9], 84.6%; in assay [10], 73.7%.

Consider `CCN(CC)P(=O)(N(CC)CC)N(CCCSC/C=C(\C)CC/C=C(\C)CCC=C(C)C)CCCN1CCN(C)CC1`, for which the growth in assay [1] was 110%; in assay [2] it was 96.9%; in assay [3], 108%; in assay [4] it was 106%; in assay [5] it was 101%; in assay [6], 82.4%. For the same compound, the growth in [7] is 91.6%; in assay [8] it was 87.6%; in [9] it was 101%; in assay [10], 105%.

For `CCC(c1ccc(OC)cc1)C(CC)c1ccc(O)c(CN2CCCC2)c1` (stereo not given), the growth in assay [1] was 9.32% (active); in [2] it was 31.7%; in assay [3] it was 14.4%; in [4], 30.9%; in [5] it was -47.2% (active); in assay [6], -34.7% (active). The growth in assay [7] was 22.8%; in assay [8] it was 33.1%; in [9], 4.61% (active); in [10], -85% (active).

With `CCC(=O)Nc1ccccc1C#C/C=C\C#Cc1ccccc1SC`, the growth is 79.9% in assay [1]; 76.4% in [2]; 101% in assay [3]; 66.5% in assay [4]; 28.6% in assay [5]; 48.1% in assay [6]. Besides, the growth in assay [7] is 84.4%; in assay [8] it was 62.4%; in assay [9] it was 87.7%; in assay [10] it was 66.2%.

For `Nc1c(C(=O)Nc2ccccc2)sc2nc3c(cc12)CN(Cc1ccccc1)CC3`, the growth in assay [1] is 79.1%; in assay [2], 45.2%; in assay [3], 50%; in assay [4] it was 52.1%; in [5] it was 32.8%; in assay [6], 20.2%. In addition, the growth in assay [7] is 80.2%; in [8], 54.2%; in [9], 28.8%; in assay [10], 97.8%.

On to `COc1ccc(S(=O)(=O)NCCNc2nccc(-c3c(-c4ccccc4)nc4sccn34)n2)cc1`, for which the growth is 37% in assay [1]; 13.2% in assay [2]; 45.9% in assay [3]; 64.4% in assay [4]; 23.6% in [5]; 48.9% in assay [6]. For the same compound, the growth in [7] was 41%; in assay [8], 18.4%; in assay [9] it was 32%; in assay [10] it was 1.41% (active).

In the case of `O=C(Nc1ccc(Cl)cc1)c1cc(-c2ccc(F)cc2)c2sc(=O)[nH]c2n1`, the growth in assay [1] was 5.26% (active); in assay [2], 11.6%; in assay [3] it was 13.2%; in assay [4], 6.64% (active); in assay [5] it was 1.4% (active); in assay [6] it was -24.2% (active). Moreover, the growth was 3.59% (active) in assay [7], 12.2% in assay [8], 14.5% in [9] and 8.8% (active) in assay [10].

As for `CC/C=C\C[C@H](O)C/C=C1/C(=O)C(Cl)=C[C@@H]1C/C=C\CCCC(=O)OC`, the growth in assay [1] was -43.8% (active); in [2] it was -10.9% (active); in assay [3], 31.8%; in assay [4] it was -27.1% (active); in [5], -31.6% (active); in assay [6] it was -31.3% (active). Moreover, the growth is -67.1% (active) in assay [7], 4.38% (active) in [8], -40.8% (active) in [9] and -61.6% (active) in assay [10].

Regarding `O=C(Nc1ccccc1)OCC1OCOC(COC(=O)Nc2ccccc2)C1OC(=O)Nc1ccccc1` (stereo not given), the growth in [1] was 67.1%; in assay [2] it was 84%; in assay [3] it was 49.4%; in assay [4], 64.8%; in assay [5], 6.23% (active); in assay [6] it was 94.9%. Besides, the growth in assay [7] is 38.2%; in assay [8], 47.9%; in [9], 49.3%; in assay [10], 91.6%.

Take `O=C1Nc2cc(Cl)ccc2/C1=C/c1ccc(N2CCOCC2)s1`: the growth in [1] was 109%; in assay [2], 92.9%; in assay [3], 101%; in assay [4], 99.4%; in assay [5], 112%; in assay [6], 89.4%. Besides, the growth in [7] is 101%; in assay [8], 103%; in assay [9], 88.5%; in [10], 95.1%.

With `C=C1C(=O)O[C@H]2[C@H](O)[C@@H](C)CCC/C(C)=C/CC[C@@]3(C)O[C@@H]3C[C@@H]12`, the growth was 95.3% in assay [1]; 80.9% in assay [2]; 81% in assay [3]; 96.3% in assay [4]; 91.4% in [5]; 58% in assay [6]. The growth is -17.3% (active) in [7], 80.7% in assay [8], 93.7% in assay [9] and 90.7% in assay [10].

For the compound `COc1ccc(OC)c(C(=O)c2oc3ccc(Br)cc3c2N)c1`, the growth in assay [1] was 24.7%; in assay [2] it was 55.9%; in [3], 20.9%; in [4] it was 33.6%; in [5], 8.36% (active); in assay [6] it was 4.96% (active). Besides, the growth in assay [7] is -2.14% (active); in [8] it was 12.2%; in [9], 38%; in assay [10], -16.1% (active).

Consider `O=C1c2ccccc2C(=O)c2c1oc1oc3c(c(=O)c21)c(=O)n(-c1ccccc1)c1ccccc31`, for which the growth is 38.2% in [1]; 86.3% in assay [2]; 63.5% in [3]; 36.1% in assay [4]; 33.6% in assay [5]; 80% in assay [6]. Further, the growth in [7] was 19.4%; in assay [8], 37.7%; in [9] it was 97.9%; in assay [10] it was 92.7%.

`O=S(=O)(NCCCNc1cc(-c2cn(-c3ccccc3)nc2-c2cccc(O)c2)ccn1)c1ccc(Cl)cc1`: the growth in assay [1] is 33.1%; in [2], 24.8%; in [3], 25.2%; in assay [4], 29.1%; in [5] it was 10.9%; in assay [6] it was -6.58% (active). The growth is 20.2% in assay [7], 18.8% in [8], -11.8% (active) in assay [9] and -68.5% (active) in [10].

Consider `O=C(CSc1nc(-c2ccc(Cl)cc2)cn1-c1ccc(Cl)cc1)c1ccc(Br)cc1`, for which the growth in assay [1] is 77.1%; in assay [2], 68.4%; in assay [3], 94.2%; in [4] it was 48.3%; in assay [5], 50.8%; in assay [6], 43.9%. Besides, the growth is 58.8% in assay [7], 59.2% in [8], 34.7% in assay [9] and 81.7% in assay [10].

Take `CCN1C(=S)N(CC)C2Nn3c(s/c(=C4\C(=O)N(C)c5ccccc54)c3=O)=NC21` (stereo not given): the growth is 44.9% in assay [1]; 88.6% in assay [2]; 73.1% in assay [3]; 52.3% in assay [4]; 29% in [5]; 76.1% in assay [6]. The growth in assay [7] is 32.3%; in [8], 50.3%; in assay [9], 56.2%; in assay [10] it was 30.8%.

On to `Cc1c(C(=O)NCc2ccccc2)[n+](=O)c2cc(F)ccc2n1[O-]`, for which the growth is 90.1% in assay [1]; 103% in assay [2]; 117% in assay [3]; 94.8% in assay [4]; 109% in [5]; 64.3% in assay [6]. The growth was 90.9% in [7], 109% in assay [8], 101% in [9] and 123% in [10].

`O=S(=O)(NCCCNc1cc(-c2cn(-c3ccccc3)nc2-c2cccc(O)c2)ccn1)c1cccc(F)c1`: the growth is 58.6% in assay [1]; 46.4% in assay [2]; 57.9% in assay [3]; 66.7% in [4]; 35.6% in assay [5]; 26% in [6]. In addition, the growth in assay [7] is 44.4%; in assay [8], 37%; in assay [9] it was 13.1%; in assay [10] it was -55.9% (active).

For the compound `NC(=O)c1c(NC(=O)c2ccc3c(c2)OCO3)sc2c1CCC(=O)C2`, the growth in assay [1] was -12.6% (active); in [2], -5.74% (active); in [3] it was 14.8%; in assay [4], 14.9%; in [5] it was 3.04% (active); in assay [6], -21% (active). In addition, the growth in assay [7] was -58.9% (active); in assay [8], -9.76% (active); in assay [9] it was 12.2%; in assay [10], -42.2% (active).

On to `COc1cc(/C=C\c2cc(OC)c(OC)c(OC)c2)cc(N/C=C\C(=O)c2c[nH]c3ccccc23)c1OC`, for which the growth in assay [1] is 60.5%; in [2], 65.5%; in assay [3], 80.4%; in assay [4], 83%; in assay [5], 82.6%; in assay [6] it was 48.4%. Besides, the growth is -76.9% (active) in [7], 84.3% in assay [8], -5.56% (active) in assay [9] and -77.2% (active) in assay [10].

As to `O=C(NCCc1c[nH]c2ccccc12)C1Cc2ccccc2CN1C(=O)c1ccco1` (stereo not given), the growth was 127% in [1]; 106% in [2]; 87.3% in assay [3]; 94.6% in assay [4]; 114% in assay [5]; 29.9% in assay [6]. The growth in assay [7] was 78.6%; in assay [8], 97.7%; in [9], 104%; in assay [10] it was 134%.

For `CCN1C(=O)N(CC)C2C1NN=c1s/c(=C\c3cccc(F)c3)c(=O)n12` (stereo not given), the growth in [1] is 33.9%; in assay [2] it was 105%; in [3] it was 49.6%; in assay [4] it was 42.2%; in assay [5], 1.33% (active); in assay [6], 29.6%. The growth in assay [7] is -0.955% (active); in [8], 27%; in assay [9], 12.2%; in [10] it was -5.47% (active).

Turning to `COC(=O)CCCCCCN=Cc1c(O)c(O)c(C(C)C)c2cc(C)c(-c3c(C)cc4c(C(C)C)c(O)c(O)c(C=NCCCCCCC(=O)OC)c4c3O)c(O)c12`, the growth was 19.5% in assay [1]; 77.3% in assay [2]; 45.2% in assay [3]; 24% in [4]; 6.7% (active) in [5]; 7.71% (active) in [6]. For the same compound, the growth in assay [7] is -6.49% (active); in assay [8] it was 29.7%; in assay [9], 29%; in assay [10], 15.7%.

Take `O=C(CN1CCN(c2cc3c(cc2F)c(=O)c(C(=O)O)cn3C2CC2)CC1)Nc1ccc(C(=O)/C=C/c2ccc(Cl)cc2)cc1`: the growth in [1] is 105%; in assay [2], 92.5%; in [3], 111%; in assay [4], 107%; in assay [5], 112%; in assay [6] it was 95.8%. For the same compound, the growth was 47.7% in [7], 97.6% in assay [8], 88.9% in [9] and 112% in assay [10].
